Several values for one entry are separate records, joined by “and”; a condition that tells them apart may be missing. Equal entries are not always repeated. About 2,000 (36%) of roughly 5,500 compounds were called active. About 18% were inconclusive and are not listed. Cut-off read from the data, not from the text of the source: active = normalized growth mostly below about 0.91 (no sharp cut-off); inconclusive = no clear call, values can overlap the other calls; inactive = mostly above about 0.92. Some of the results follow.
Assay: chemical genetic growth profiling, strain panel (AID 1159580);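 note: tested at 20 µM; growth read once vehicle control cultures reached saturation at 30 °C; 1 = growth at the plate median or of vehicle wells; lower values mean less growth of the strain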
Details: S. cerevisiae deletion strains, growth OD

Measured: normalized growth

NC(=O)c1cnccn1
inactive: locus YAL013W, strain DEP1, hits give low values 1.01 and 1.02 | locus YAL021C, strain ccr4, hits give low values 0.992 | locus YAL026C, strain drs2, hits give low values 1.01 | locus YAL030W, strain snc1, hits give low values 0.996 | locus YAL040C, strain CLN3, hits give low values 1 | locus YBL061C, strain skt5, hits give low values 0.988 | locus YBR009C, strain hhf1, hits give low values 1.01 | locus YBR021W, strain FUR4, hits give low values 1.02 | locus YBR023C, strain chs3, hits give low values 1.01 | locus YBR171W, strain sec66, hits give low values 0.968 | locus YBR229C, strain ROT2, hits give low values 1 | locus YBR231C, strain swc5, hits give low values 0.984 | locus YBR279W, strain paf1, hits give low values 1 | locus YCL011C, strain gbp2, hits give low values 1 | locus YCL016C, strain dcc1, hits give low values 1.01 | locus YCL029C, strain bik1, hits give low values 1 | locus YCL061C, strain MRC1 (second series), hits give low values 1.01 | locus YCL069W, strain vba3, hits give low values 1 | locus YCR088W, strain abp1, hits give low values 0.981 | locus YDL005C, strain med2, hits give low values 0.974 | locus YDL035C, strain GPR1, hits give low values 1.01 | locus YDL040C, strain nat1, hits give low values 0.984 | locus YDL074C, strain BRE1, hits give low values 1 | locus YDL101C, strain DUN1, hits give low values 1.01 | locus YDL134C, strain PPH21, hits give low values 1.01 | locus YDL185W, strain tfp1, hits give low values 1.02 | locus YDL192W, strain arf1, hits give low values 1.01 | locus YDR001C, strain nth1, hits give low values 0.996 | locus YDR069C, strain doa4, hits give low values 0.982 | locus YDR101C, strain arx1, hits give low values 1 | locus YDR137W, strain rgp1, hits give low values 0.98 | locus YDR150W, strain NUM1, hits give low values 0.993 and 1 | locus YDR159W, strain sac3, hits give low values 1 | locus YDR162C, strain NBP2, hits give low values 1.01 | locus YDR195W, strain ref2 0.905 | locus YDR297W, strain sur2, hits give low values 0.994 | locus YDR318W, strain mcm21, hits give low values 1.02 | locus YDR334W, strain swr1, hits give low values 0.98 | locus YDR335W, strain msn5, hits give low values 0.99 | locus YDR363W, strain ESC2, hits give low values 0.964 | locus YDR388W, hits give low values 1.01 | locus YDR392W, strain spt3, hits give low values 1.05 | locus YDR502C, strain sam2, hits give low values 1.01 | locus YEL003W, strain gim4, hits give low values 0.992 | locus YEL037C, strain rad23, hits give low values 0.995 | locus YEL061C, strain CIN8 (second series), hits give low values 0.994 | locus YEL061C, strain CIN8, hits give low values 1 | locus YER002W, strain NOP16, hits give low values 1.01 | locus YER015W, strain faa2, hits give low values 0.995 | locus YER016W, strain bim1, hits give low values 1 | locus YER110C, hits give low values 0.995 | locus YER111C, strain swi4, hits give low values 0.993 | locus YER155C, strain BEM2 (second series), hits give low values 0.955 | locus YER155C, strain BEM2, hits give low values 1.01 | locus YER167W, strain BCK2, hits give low values 1.01 | locus YFR010W, strain ubp6, hits give low values 0.979 | locus YGL078C, strain dbp3, hits give low values 0.993 | locus YGL086W, strain mad1, hits give low values 1.02 | locus YGL167C, strain pmr1, hits give low values 0.987 | locus YGL173C, strain kem1, hits give low values 0.983 | locus YGL227W, strain vid30, hits give low values 0.991 | locus YGL240W, strain doc1, hits give low values 0.959 | locus YGL248W, strain PDE1, hits give low values 1 | locus YGL253W, strain hxk2, hits give low values 1.02 | locus YGR135W, strain pre9, hits give low values 0.996 | locus YGR229C, strain SMI1, hits give low values 1.03 and 1.02 | locus YGR252W, strain gcn5, hits give low values 0.988 | locus YHR013C, strain ard1, hits give low values 0.966 | locus YHR027C, strain rpn1, hits give low values 0.995 | locus YHR030C, strain SLT2, hits give low values 1 and 1.07 | locus YHR079C, strain IRE1 (second series), hits give low values 1.01 | locus YHR079C, strain IRE1, hits give low values 1.03 | locus YHR094C, strain hxt1, hits give low values 0.999 | locus YHR129C, strain ARP1, hits give low values 0.996 | locus YHR142W, strain chs7, hits give low values 0.992 | locus YHR200W, strain rpn10, hits give low values 1 | locus YIL066C, strain RNR3, hits give low values 1.01 | locus YIL073C, strain SPO22, hits give low values 1.06 | locus YIL125W, strain kgd1, hits give low values 0.999 | locus YIR030C, strain dcg1, hits give low values 1 | locus YJL092W, strain hpr5, hits give low values 0.974 | locus YJL095W, strain BCK1 (second series), hits give low values 0.995 | locus YJL095W, strain BCK1, hits give low values 0.997 and 1.06 | locus YJL115W, strain asf1, hits give low values 0.995 | locus YJL129C, strain trk1, hits give low values 0.981 | locus YJL134W, strain LCB3, hits give low values 1.01 | locus YJL154C, strain vps35, hits give low values 0.991 | locus YJL164C, strain tpk1, hits give low values 1.01 | locus YJL166W, strain qcr8, hits give low values 0.969 | locus YJL168C, strain set2, hits give low values 1.01 | locus YJL187C, strain SWE1 (second series), hits give low values 1.01 | locus YJR043C, strain POL32, hits give low values 1 | locus YJR066W, strain TOR1, hits give low values 1

— PubChem BioAssay AID1159580 (chemical genetic matrix, 2015)
